Where “and” joins values, the source holds several entries; their conditions need not be identical. Equal values may be shown once. Compounds without any hit were thinned out: in the full panel of roughly 83,000, 20% have a hit.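 Percent growth is the endpoint: 0 to 100 indicates growth inhibition (40 means 60% inhibition), 0 means no net growth, and negative values indicate cell death.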 A structure can be active in one record and inactive in another. Calls of active or inactive are those of the source.

One assay relates to RPMI-8226 leukemia. The assay is described as follows: NCI-60 one-dose screen, 48 h (100 = growth as untreated, 0 = no growth, -100 = all killed). The following applies: 10 µM. The procedure:
Growth inhibition of the RPMI-8226 human tumor cell line is measured as a screen for anti-cancer activity. Cells are grown in 96 well plates and exposed to the test compound for 48 hours. Compounds are tested at a single concentration, which is 10^-5 M for most compounds. The reported endpoint is percent growth (GI% or GIPRCNT), where numbers from 0 - 100% represent growth inhibition, and numbers from -100% - 0 represent cell death. For example, a value of 40 represents 60% growth inhibition. A value of 0 means no net growth occurred over the course of the experiment. A value of -40 indicates 40% of cells at the beginning of the experiment died by the end of the experiment. A value of -100 means all cells are dead at the end of the experiment.
NCI-60 Human Tumor Cell Lines Screen was performed using the standard one-dose NCI protocol, which is described in more detail at https://dtp.cancer.gov/discovery_development/nci-60/default.htm.
Compounds with GIPRCNT values below 10 were considered active. Activity score was based on GIPRCNT using the following formula: […]
Score is 0 for GIPRCNT values of 100 or above, 50 for GIPRCNT values of 0, and 100 for GIPRCNT values of -100.
Regarding `O=C(O)c1sccc1O`, the growth is 71.4% (inactive).
On the same count and under the same terms, in the case of `CC#C[C@]1(O)CC[C@H]2[C@@H]3CCC4=CC(=O)CCC4=C3[C@@H](c3ccc4c(c3)OCO4)C[C@@]21C` it was 69.6% (inactive).

The assay is the same for the next values; noted with them: 10 µM unless noted.
Take `CNC(=O)c1cccc(-c2ccc3c(N4CCOC[C@@H]4C)nc(N4CCOC[C@@H]4C)nc3n2)c1`: the growth was 3.4% (active) and 4.33% (active).
The same measure, in the same setting: in the case of `CNc1cc(-c2cccc(OC(F)(F)F)c2)nc2ccc(N3CCCC3)cc12` it was -51.4% (active) and -43.5% (active) and -37.5% (active); in that of `Nc1ccc2ccc(N)cc2c1`, 84.6% (inactive).
Still for that read-out and setting: as for `CCOC(=O)Nc1nc2ccccc2[nH]1`, the figure is 97.3% (inactive) and -1.09% (active).
`O=C(Oc1cccc(OC(=O)c2ccccc2)c1)c1ccccc1`: the growth was 69.9% (inactive) and 104% (inactive).
Same read-out and setting: in the case of `Nc1ccc2[nH]c(-c3ccccc3)cc(=O)c2c1` it was 86.1% (inactive).
The same measure, in the same setting: as for `CCN(CC)CCCC(C)Nc1ccnc2cc(Oc3ccccc3)ccc12` (stereo not given), the figure is 68.6% (inactive); as for `OC1CCC(Oc2cccc3cnc(Nc4ccc5nc[nH]c5c4)nc23)CC1` (stereo not given), -16.7% (active) and 55% (inactive); as for `COc1cc(/C=N/Nc2nc3c([nH]2)c(=O)n(C)c(=O)n3C)ccc1O`, 98.3% (inactive) and 103% (inactive).
As for `Nc1ncnc2c1ncn2C1CC(O)C(CO)O1` (stereo not given), the growth was 102% (inactive) and 105% (inactive).
The same measure, in the same setting: as for `Cc1ccc(S(=O)(=O)NCN2C(=O)c3ccccc3C2=O)cc1`, the figure is 103% (inactive); as for `O=[N+]([O-])c1ccccc1/C=N\Nc1ccccc1`, 77.5% (inactive) and 95.6% (inactive).
Still for that read-out and setting: in the case of `CN(C)c1ccc(C(Cc2ccc3ccccc3n2)Cc2ccc3ccccc3n2)cc1` it was 25.4% (inactive) and 51.4% (inactive); in that of `CC(C)(O)Cn1cc(-c2ccc3nc(OC4CC4)ccc3c2)c2c(N)ncnc21`, 55.3% (inactive) and 39.9% (inactive).
For `O=C1c2c(O)cc(O)cc2OC(c2ccc(O)c(O)c2)C1O` (stereo not given), the growth is 99.5% (inactive).
Turning to `CN1CCN(Cc2occc(=O)c2O)CCN(C)CCN(Cc2occc(=O)c2O)CC1`, the growth is 97.2% (inactive) and 29.5% (inactive).
On the same count and under the same terms, as for `O=C(O)CCCCc1ccc([N+](=O)[O-])cc1`, the figure is 95.4% (inactive) and 87.7% (inactive); as for `COc1cc(C(=O)N/N=C/c2ccc(N(C)C)cc2)cc(OC)c1OC`, 19.6% (inactive).
For the molecule `CCN(CC)CCNc1cc(-c2cccc(OC(F)(F)F)c2)nc2ccc(N3CCCC3)cc12`, the growth was -53.3% (active) and -33.8% (active) and 14.6% (inactive).
Still for that read-out and setting: as for `O=C1c2ccccc2C(=O)N1/N=C/c1ccc2c(c1)OCO2`, the figure is 88.5% (inactive); as for `CC(C)CNC(=O)c1ccccc1C(=O)NC1(C(=O)NCC(C)C)CCCC1`, 105% (inactive); as for `Cc1ccc(-c2noc(CC(=O)c3ccc([N+](=O)[O-])cc3)n2)cc1`, 116% (inactive).
Turning to `COc1cc(C(=O)c2ccc3c(c2)OCO3)cc(OC)c1OC`, the growth is 29.6% (inactive) and 34% (inactive).
As to `CCOC(=O)c1sc(N)nc1-c1ccccc1`, the growth is 99.1% (inactive).
The same measure, in the same setting: as for `O=[N+]([O-])c1ccc(Oc2ccccc2)cc1`, the figure is 79% (inactive) and 93.9% (inactive); as for `CC(C)(C)c1ccc(O)c(CNC2CCCCC2)c1`, 82% (inactive) and 74.9% (inactive).
The same measure, in the same setting: in the case of `CCOc1ccc2cc(-c3nn(CC4CCNCC4)c4ncnc(N)c34)ccc2c1` it was 90.6% (inactive) and -13.2% (active); in that of `C[N+](C)(C)CN1C(=O)c2ccccc2C1=O`, 106% (inactive).
On to `ClC/C=C/CSc1ncnc2nc[nH]c12`, for which the growth was 98.7% (inactive).
As to `COc1ccccc1NC(=O)OCC#CCOC(=O)Nc1ccccc1OC`, the growth is 90.2% (inactive) and 72.3% (inactive).
Same read-out and setting: as for `CCCCOc1cc(C(=O)NCCN(CC)CC)c2ccccc2n1`, the figure is 85.4% (inactive) and 93.6% (inactive); as for `CCN(CC)C(=S)SSC(=S)N(CC)CC`, 45.4% (inactive) and 110% (inactive); as for `O=C(Nc1ccc(Cl)cc1)c1cc2ccccc2cc1O`, -10.7% (active) and -29% (active).
The same measure, in the same setting: as for `O=C(N/N=C/c1ccccc1)N/N=C/c1ccccc1`, the figure is 104% (inactive) and 100% (inactive); as for `c1ccc(NCc2ccc3c(c2)OCO3)cc1`, 99.6% (inactive) and 93.7% (inactive).
The same measure, in the same setting: in the case of `CN(Cc1ccccc1)Cc1ccccc1` it was 110% (inactive).

Staying with this assay, now noted: 100 µM.
Turning to `O=C(O)c1sccc1O`, the growth was 16% (inactive).
On the same count and under the same terms, in the case of `CC#C[C@]1(O)CC[C@H]2[C@@H]3CCC4=CC(=O)CCC4=C3[C@@H](c3ccc4c(c3)OCO4)C[C@@]21C` it was -35% (active).

Source of the values: PubChem BioAssay (NCI).
